Source: PubChem BioAssay
The source made the active and inactive calls.

Key:
[1] = optical density shifts of acrAB sulA E. coli – strain DRC41, OD650, 48 h, E. coli filamentation inducer project, primary screen (AID 1152); conditions: higher = more signal, called active from +8 up or from −8 down;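 also: E. coli MC1000 strain DRC41 lacking acrAB efflux pump and sulA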
[2] = probe aLefty1 binding on compound microarray – biochemical, small-molecule microarray, 635/667 nm fluorescence, primary screen (AID 1153); conditions: higher = more signal;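 also: score merges spot fluorescence with signal-to-noise ratio from the scanned slide images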
[3] = plasmodial surface anion channel blockers, osmotic lysis – cell-based, P. falciparum Indochina, OD700, 1 h, primary screen (AID 1154); conditions: P. falciparum Indochina infected RBC osmotic lysis, higher = more signal, called active from +8 up or from −8 down
[4] = plasmodial surface anion channel blockers, osmotic lysis – cell-based, P. falciparum Indochina, OD700, 2 h, primary screen (AID 1155);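 also: lysis reports solute entry through the parasite surface anion channel PSAC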; conditions: P. falciparum Indochina infected erythrocytes, higher = more signal, called active from +8 up or from −8 down
[5] = changes in parasitized red cell lysis, either direction – P. falciparum Indochina, OD700, 3 h, PSAC antagonist project, primary screen (AID 1156); conditions: P. falciparum-infected erythrocytes, osmotic lysis, higher = more signal, called active from +8 up or from −8 down
[6] = plasmodial surface anion channel blockers, osmotic lysis – cell-based, P. falciparum Indochina, OD700, 18 h, primary screen (AID 1157); conditions: P. falciparum Indochina infected erythrocytes, osmotic lysis OD700, 18 h; higher = more signal, called active from +8 up or from −8 down
[7] = S6 kinase pathway phospho-S6 level changes – cell-based, A549, cytoblot, luminescence, serum-stimulated, primary screen (AID 1158); conditions: 5 h, higher = more signal;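 also: serum-stimulated A549 lung adenocarcinoma cells; signal is phosphorylated S6 detected by cytoblot immunostaining with HRP secondary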
[8] = biological target: NADPH oxidase 2 (Homo sapiens) (UniProt P04839); assay: compounds shifting NOX2 Amplex Red fluorescence – cell-based, HEK293-NOX2, PMA-stimulated, NOX inhibitor project, primary screen (AID 1159); conditions: 45 min, higher = more signal, called active from +8 up or from −8 down; also: test concentration not given here
[9] = biological target: NADPH oxidase 4 (Homo sapiens) (UniProt Q9NPH5); assay: compounds shifting NOX4 Amplex Red fluorescence – cell-based, HEK293-NOX4, tetracycline-induced, NOX inhibitor project, primary screen (AID 1160); conditions: HEK293-NOX4, Amplex Red H2O2 fluorescence, 45 min; higher = more signal, called active from +8 up or from −8 down
[10] = biological target: NADPH oxidase 5 (Homo sapiens) (UniProt Q96PH1); assay: compounds shifting NOX5 Amplex Red fluorescence – cell-based, HEK293-NOX5, NOX inhibitor project, primary screen (AID 1161); conditions: HEK293-NOX5, ionomycin, 45 min, higher = more signal
Chain of NADPH oxidase 5 (Homo sapiens) (Q96PH1 whole entry, looked up): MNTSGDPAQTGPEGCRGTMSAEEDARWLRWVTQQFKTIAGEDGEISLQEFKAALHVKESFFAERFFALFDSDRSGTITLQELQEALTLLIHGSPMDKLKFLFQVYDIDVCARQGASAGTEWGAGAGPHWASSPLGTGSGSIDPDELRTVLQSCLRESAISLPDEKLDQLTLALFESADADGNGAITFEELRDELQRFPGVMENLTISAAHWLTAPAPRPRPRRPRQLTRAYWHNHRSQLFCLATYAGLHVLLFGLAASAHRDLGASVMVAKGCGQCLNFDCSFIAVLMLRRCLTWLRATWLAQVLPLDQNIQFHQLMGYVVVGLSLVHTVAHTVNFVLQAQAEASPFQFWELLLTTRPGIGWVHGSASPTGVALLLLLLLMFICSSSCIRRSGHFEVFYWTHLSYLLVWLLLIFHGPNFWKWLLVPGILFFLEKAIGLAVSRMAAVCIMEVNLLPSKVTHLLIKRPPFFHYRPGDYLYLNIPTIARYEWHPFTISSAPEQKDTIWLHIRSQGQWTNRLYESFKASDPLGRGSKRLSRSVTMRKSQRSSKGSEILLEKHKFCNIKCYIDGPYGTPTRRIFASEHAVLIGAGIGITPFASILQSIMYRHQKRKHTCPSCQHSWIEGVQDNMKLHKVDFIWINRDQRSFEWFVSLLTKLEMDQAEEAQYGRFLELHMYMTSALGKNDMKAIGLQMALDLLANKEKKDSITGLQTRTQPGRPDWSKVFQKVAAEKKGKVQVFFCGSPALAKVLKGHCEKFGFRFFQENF

Chain of NADPH oxidase 4 (Homo sapiens) (Q9NPH5 whole entry, looked up): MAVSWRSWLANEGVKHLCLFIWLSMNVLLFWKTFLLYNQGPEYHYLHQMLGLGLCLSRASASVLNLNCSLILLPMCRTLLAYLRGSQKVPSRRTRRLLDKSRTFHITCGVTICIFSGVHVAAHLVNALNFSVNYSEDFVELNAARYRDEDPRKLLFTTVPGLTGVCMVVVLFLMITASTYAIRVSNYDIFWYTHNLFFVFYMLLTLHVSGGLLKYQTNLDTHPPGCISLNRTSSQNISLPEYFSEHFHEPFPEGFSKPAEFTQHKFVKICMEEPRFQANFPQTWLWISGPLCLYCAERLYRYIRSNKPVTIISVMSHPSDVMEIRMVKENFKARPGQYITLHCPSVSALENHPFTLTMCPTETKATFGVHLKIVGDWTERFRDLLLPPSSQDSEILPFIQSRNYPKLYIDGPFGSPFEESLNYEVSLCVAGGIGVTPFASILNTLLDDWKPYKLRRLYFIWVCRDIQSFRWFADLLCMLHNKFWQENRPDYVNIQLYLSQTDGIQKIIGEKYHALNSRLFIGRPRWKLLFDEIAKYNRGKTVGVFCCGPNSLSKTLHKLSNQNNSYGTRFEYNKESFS
Chain of NADPH oxidase 2 (Homo sapiens) (P04839 whole entry, looked up): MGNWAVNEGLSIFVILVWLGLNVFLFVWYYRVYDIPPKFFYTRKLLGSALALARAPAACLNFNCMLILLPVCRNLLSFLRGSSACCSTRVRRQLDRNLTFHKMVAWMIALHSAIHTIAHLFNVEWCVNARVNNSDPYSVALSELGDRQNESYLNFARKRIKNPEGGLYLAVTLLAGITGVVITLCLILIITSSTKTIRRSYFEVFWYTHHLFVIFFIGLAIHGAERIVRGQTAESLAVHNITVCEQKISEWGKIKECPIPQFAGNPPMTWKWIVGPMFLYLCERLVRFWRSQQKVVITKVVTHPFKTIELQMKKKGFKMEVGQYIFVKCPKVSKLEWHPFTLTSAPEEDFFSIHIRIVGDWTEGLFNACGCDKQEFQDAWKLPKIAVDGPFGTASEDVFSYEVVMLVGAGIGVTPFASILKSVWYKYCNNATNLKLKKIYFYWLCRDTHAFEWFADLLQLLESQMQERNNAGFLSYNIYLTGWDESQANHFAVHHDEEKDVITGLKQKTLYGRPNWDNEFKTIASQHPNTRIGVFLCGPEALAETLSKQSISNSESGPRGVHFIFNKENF

Compound	z-score [1]	composite z-score [2]	z-score [3]	z-score [4]	z-score [5]	z-score [6]	z-score [7]	z-score [8]	z-score [9]	z-score [10]
C[C@@H]1C=CCC(=O)OC[C@H](C)C(=O)OC[C@H]2O[C@H]1C=C[C@H]2O	0.0366 (inactive)	-0.15	1.17 (inactive)	0.714 (inactive)	0.0284 (inactive)	0.254 (inactive)	1.68	-0.648 (inactive)	-2.12 (inactive)	-0.384
CCCC=C(CCC)[C@@H](NC(=O)c1ccc(-c2ccccc2)cc1)c1ccc(C(=O)OC)cc1	-1.23 (inactive)	0.547	0.626 (inactive)	0.453 (inactive)	-0.104 (inactive)	0.987 (inactive)	0.692	-0.0895 (inactive)	1.13 (inactive)	1.81
CO[C@@H]1COC(=O)[C@H](C)NC(=O)[C@@H](C)COC(=O)CCC[C@H]1C	0.298 (inactive)	0.0291	5.14 (inactive)	0.891 (inactive)	1.45 (inactive)	0.516 (inactive)	-0.276	-0.869 (inactive)	0.0705 (inactive)	-1.15
C/C=C\[C@@H](NCc1ccccc1Br)[C@@H](O)Cc1ccccc1	-1.43 (inactive)	0.0927	-0.222 (inactive)	-1.35 (inactive)	0.0141 (inactive)	-2.52 (inactive)	0.365	-0.239 (inactive)	-1.49 (inactive)	-2.69
CCOC(=O)CCN1C(=O)[C@H]2[C@H]3[C@H](O)C=CC(=O)[C@@H]3CC[C@H]2C1=O	-0.221 (inactive)	0.0479	-0.0882 (inactive)	0.501 (inactive)	-0.233 (inactive)	0.352 (inactive)	0.146	1.22 (inactive)	0.463 (inactive)	-0.244
CCN1C(=O)[C@H]2[C@H]3[C@H](O)[C@H](O)CC(=NOCc4ccccc4)[C@@H]3CC[C@H]2C1=O	0.401 (inactive)	0.0224	0.425 (inactive)	-1.09 (inactive)	-0.0231 (inactive)	-2.2 (inactive)	2.27	-0.521 (inactive)	-0.0627 (inactive)	0.388
C[C@H](c1ccccc1)N1C(=O)[C@H]2[C@@H]3C(=CC[C@H]2C1=O)C(=O)[C@H]1O[C@H]1[C@H]3O	0.0931 (inactive)	-0.239	-0.564 (inactive)	-0.0275 (inactive)	0.163 (inactive)	-0.0165 (inactive)	-0.836	-0.76 (inactive)	-0.156 (inactive)	1.13
CCCCCCc1nc(CCCc2cc3c(c(CCCCCC)n2)[Si](C(C)C)(C(C)C)O[C@H]3c2ccccc2)cc2c1[Si](C(C)C)(C(C)C)O[C@H]2c1ccccc1	-1.58 (inactive)	-0.244	0.963 (inactive)	0.165 (inactive)	0.97 (inactive)	0.0888 (inactive)	-0.415	-4.87 (inactive)	0.859 (inactive)	-1.07
COc1cccc([C@H]2Oc3ccc(OC)cc3C(=NO[C@H](C)c3cn([C@@H]4COC[C@H]4O)nn3)[C@@H]2O)c1	-1.79 (inactive)	-0.235	0.162 (inactive)	-1.17 (inactive)	1.91 (inactive)	-1.69 (inactive)	0.444	-0.683 (inactive)	-0.721 (inactive)	-3.94
COCCOC(=O)N1C(=O)[C@@]2(c3cc(C#Cc4ccc(OC)cc4)ccc31)[C@H](c1ccc(O)cc1)N1[C@H](c3ccccc3)[C@H](c3ccccc3)OC(=O)[C@H]1[C@@H]2C(N)=O	0.0372 (inactive)	-0.303	6.02 (inactive)	1.5 (inactive)	-0.407 (inactive)	0.954 (inactive)	-0.0604	0.782 (inactive)	0.689 (inactive)	0.305
COC(=O)CC=C[C@H](C)[C@@H](OCc1ccccc1Br)C(C)C	0.358 (inactive)	-0.149	0.644 (inactive)	0.673 (inactive)	1.01 (inactive)	0.589 (inactive)	0.104	1.04 (inactive)	0.478 (inactive)	0.457
CCOC(=O)CCN1C(=O)[C@H]2[C@H]3[C@H](O)[C@H](O)CC(=O)[C@H]3CC[C@H]2C1=O	-1.98 (inactive)	-0.0984	-0.062 (inactive)	-0.426 (inactive)	-0.451 (inactive)	-1.42 (inactive)	1.11	-0.513 (inactive)	0.947 (inactive)	-0.00675
CCc1cc2c(nc1CC)CCN(CCC(C)=NO[C@@H](C)c1cc(-c3c(C)cc(C)cc3C)no1)C2	0.187 (inactive)	-0.192	4.75 (inactive)	0.445 (inactive)	1.41 (inactive)	0.514 (inactive)	0.549	-2.21 (inactive)	-0.321 (inactive)	-2.75
O=C1[C@H]2[C@H]3[C@H](O)[C@H](O)CC(=NO[C@@H]4O[C@H](CO)[C@@H](O)[C@H](O)[C@H]4O)[C@@H]3CC[C@H]2C(=O)N1c1ccc(F)cc1F	0.178 (inactive)	-0.0145	-0.219 (inactive)	0.363 (inactive)	-0.444 (inactive)	0.205 (inactive)	-0.709	0.455 (inactive)	0.199 (inactive)	-0.606
CC(=O)O[C@H]1C2=C(C(=O)[C@@H]3O[C@@H]31)[C@H]1C(C)O[C@@H]2[C@@]23C(=O)[C@@H]4O[C@@H]4[C@@H](O)C2=CO[C@H](C)[C@@H]13 (stereo not given in full)	-0.0954 (inactive)	-0.191	-0.0129 (inactive)	-0.215 (inactive)	-0.0291 (inactive)	-0.12 (inactive)	-0.56	0.735 (inactive)	0.358 (inactive)	-0.388
